Data taken from PubChem BioAssay AID720517 (National Center for Advancing Translational Sciences (NCATS), 2013).
Inconclusive results are not listed. Entries that show only a call come without a potency. The source made the active and inactive calls. Calls come from the whole dose curve; as a rule, active = well fitted activation curve with a large enough effect; inconclusive = small, poorly fitted or top-dose-only effect; inactive = flat fitted curve, though single readings scatter.

Assay: qHTS for Inhibitors of Cell Surface uPA Generation: FP59 Counterscreen for Cherry-picked Compounds
Details: FP59 anthrax toxin cytotoxicity counterscreen, cells; series mostly up to 115 µM
For `COc1cc(F)ccc1S(=O)(=O)n1c(C)nc2ccccc21`, the Potency was “inactive”. With `CCN(CC)c1c([N+](=O)[O-])c(=O)sc2ccccc12` the Potency was “inactive”. In the case of `CCn1c(=O)cc(C(=O)OC)sc1=Nc1ccc(F)c(F)c1`, the Potency was “inactive”. In the case of `O=[N+]([O-])c1ccccc1C=NNC(=S)NN=Cc1ccccc1[N+](=O)[O-]`, the Potency was “inactive”. In the case of `C[C@@H](C(=O)Nc1ccc2ccccc2c1)[C@@H]1C[C@@]1(C)[C@@H](NC(=O)c1cccnc1)c1ccccc1`, the Potency was “inactive”. In the case of `c1ccc(C2[C@H]3CN(Cc4cccnc4)[C@H](c4ccccc4)C34CC2(c2ccccc2)C4)cc1` (some centres not stated), the Potency was “inactive”. For `Cc1ccc(-n2nc3c(c2NC(=O)c2ccc4c(c2)OCO4)CS(=O)C3)c(C)c1` (configuration not stated), the Potency was “inactive”. In the case of `O=C(CCCOc1ccc(Cl)cc1Cl)NCc1ccncc1`, the Potency was “inactive”. In the case of `O=C(CSc1ccc(Cl)cc1)N1CCCC1`, the Potency was “inactive”. In the case of `CCCCCCCCCOC(=O)C1N2C(=O)[C@@H](NC(=O)COc3ccccc3)[C@H]2SC1(C)C` (some centres not stated), the Potency was “inactive”. For `CCCC1=NN(C(=O)Cc2ccc(OC)cc2)C(O)(C(F)(F)F)C1` (configuration not stated), the Potency was “inactive”. With `COc1ccc([C@H]2[C@H](C(=O)OC(C)(C)C)N3N=Cc4ccccc4C3C23C(=O)c2ccccc2C3=O)cc1OC` (some centres not stated) the Potency was “inactive”. With `Cc1nc(N2CCN(c3ccc(Cl)cc3)CC2)[nH]c(=O)c1C` the Potency was “inactive”. For `COc1ccc(C(=O)OCC(=O)N(C)C2CCS(=O)(=O)C2)cc1S(=O)(=O)N(C)Cc1ccccc1` (configuration not stated), the Potency was “inactive”. For `COc1cc(CN2CCN(c3ncccn3)CC2)cc(OC)c1`, the Potency was “inactive”. In the case of `CCOc1cc(C(=S)N2CCOCC2)ccc1OC(=O)c1cccc(C)c1`, the Potency was “inactive”. In the case of `Clc1ccccc1N1CCN(c2ncnc3nc[nH]c23)CC1`, the Potency was “inactive”. With `CCCCN(CC(=O)Nc1cccc(S(=O)(=O)N2CCCC2)c1)Cc1nc2ccccc2c(=O)[nH]1` the Potency was “inactive”. For `CCOC(=O)C1(CC2CCCCO2)CCN(Cc2nccn2-c2cccc(C)c2)CC1` (configuration not stated), the Potency was “inactive”. For `O=C(NCCS(=O)(=O)N1CCC2(CC1)OCCO2)c1ccc(F)cc1`, the Potency was “inactive”. In the case of `CCCCCOC(=O)Nc1nnc(CCCCC)s1`, the Potency was “inactive”. In the case of `COCCNS(=O)(=O)c1cc(OC)c(C)cc1C`, the Potency was “inactive”.
